In PubChem BioAssay (EPA / NIEHS):
Results filed as inconclusive are left out. The source made the active and inactive calls. The calls were made as follows, unless noted: active = hit-call score of the fitted dose curve at least 0.9, where 1 is the maximum; inactive = score below 0.9.

What was measured:
[1] = ACEA_ER_80hr: ACEA Biosciences xCELLigence Real-Time Cell Analysis on Estrogen Receptor Agonism for Proliferation (AID 2282667; active = hit-call score of the fitted dose curve at least 0.9, where 1 is the maximum); conditions: T47D proliferation, impedance (xCELLigence), 80 h
Method in brief: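 Real-time electrical impedance tracked growth of the human breast line T47D, with the 80 h post-dosing value used. Dosing spanned eight 1:4 steps down from a 100 uM final top concentration, run in duplicate.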

[2] = APR_HepG2_CellCycleArrest_24hr: Apredica 24-hour HepG2 Assay for Cell Cycle Arrest (AID 2282905); conditions: imaging, actives raise or lower the signal;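 also: cell cycle arrest scored as ratio of 2N to 4N nuclear DNA content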
Method in brief: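 Step one: dose HepG2 with test compounds, 0.39–200 uM, 0.5% DMSO, 24 hr. Step two: fix, permeabilize, stain nuclei with Hoechst 33342. Step three: image six fields per well at 20x, quantify DNA content, fit bidirectionally relative to DMSO.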

[3] = APR_HepG2_NuclearSize_24hr: Apredica 24-hour HepG2 Assay for Nuclear Size (AID 2282907); conditions: high-content imaging, actives raise or lower the signal
Method in brief: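 After fixation and permeabilization, 24-hr-treated HepG2 cells were stained with Hoechst 33342 and imaged on an ArrayScan (20x). Doses spanned 0.39–200 uM in duplicate. Nuclear diameter changes in either direction were fitted relative to 0.5% DMSO controls.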

[4] = APR_HepG2_CellLoss_24hr: Apredica 24-hour HepG2 Assay for Cell Loss (AID 2282908); conditions: high-content imaging;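 as to AC50: fit in both directions so a hit may be cell loss or gain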
Method in brief: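 Duplicate wells received compound at ten concentrations (0.39–200 uM; final DMSO 0.5% v/v). After fixation with formaldehyde, nuclei stained with Hoechst 33342 were imaged at 20x. Loss or gain of cell count was fitted relative to DMSO controls.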

[5] = APR_HepG2_MicrotubuleCSK_24hr: Apredica 24-hour HepG2 Assay for Microtubule CSK Stabilty (AID 2282909); conditions: HepG2 microtubule cytoskeleton imaging, actives raise or lower the signal
Method in brief: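 Microtubule stability is scored from tubulin immunofluorescence in fixed HepG2 cells imaged at 20x. Cells receive ten compound concentrations up to 200 uM for 24 h; taxol and DMSO serve as positive and negative controls.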

[6] = APR_HepG2_MitoticArrest_24hr: Apredica 24-hour HepG2 Assay for Mitotic Arrest (AID 2282910); conditions: high-content imaging, actives raise or lower the signal
Method in brief: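 HepG2, 24 hr dosing, 0.39–200 uM, 0.5% DMSO final. Formaldehyde-fixed, Triton-permeabilised, anti-phospho-histone H3 plus Hoechst. ArrayScan imaging at 20x; bidirectional fit vs DMSO baseline.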

[7] = APR_HepG2_MitoMembPot_24hr: Apredica 24-hour HepG2 Assay for Mitochondrial Membrane Potential (AID 2282911); conditions: imaging, actives raise or lower the signal
Method in brief: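 Cells are dosed for 24 hr across 0.39 to 200 uM with solvent held at 0.5% DMSO. They are then stained with 250 nM MitoTracker Red CMXRos for 30 min, fixed in 3.7% formaldehyde and imaged.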

[8] = APR_HepG2_MitoMass_24hr: Apredica 24-hour HepG2 Assay for Mitochondrial Mass (AID 2282912); conditions: high-content imaging, actives raise or lower the signal
Method in brief: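 Readout: fluorescence of MitoTracker Red CMXRos (250 nM, added 30 min pre-fixation) in fixed HepG2 cells imaged by HCS. Exposure lasted 24 hr at 0.39–200 uM; increases and decreases were both fitted relative to DMSO.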

[9] = APR_HepG2_CellCycleArrest_72hr: Apredica 72-hour HepG2 Assay for Cell Cycle Arrest (AID 2282914); conditions: high-content imaging, actives raise or lower the signal
Method in brief: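 Read-out is Hoechst-stained nuclear DNA content measured by automated fluorescence imaging (20x, six images per well), fitted in both directions relative to DMSO. Human HepG2 liver cells received 0.39–200 uM compound for 72 hr at 0.5% v/v DMSO.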

[10] = APR_HepG2_CellLoss_72hr: Apredica 72-hour HepG2 Assay for Cell Loss (AID 2282915); conditions: high-content imaging
Method in brief: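 HepG2 cells exposed 72 h to compound at 0.39–200 uM (10 concentrations, duplicate) in 0.5% DMSO. Fixed with 3.7% formaldehyde and Hoechst 33342-stained. Imaged at 20x; nuclear count gives cell number, fitted bidirectionally versus DMSO.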

[11] = APR_HepG2_P-H2AX_72hr: Apredica 72-hour HepG2 Assay for H2AX Phosphorylation (AID 2282916); conditions: imaging, actives raise or lower the signal;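 also: phospho-histone H2A.x immunostain intensity per cell marking DNA damage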
Method in brief: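 Phospho-H2A.x imaging endpoint in HepG2 after 72 hr compound exposure (0.39–200 uM, duplicate wells). Activity derived by bidirectional curve fitting with DMSO as baseline.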

[12] = APR_HepG2_MitoMembPot_72hr: Apredica 72-hour HepG2 Assay for Mitochondrial Membrane Potential (AID 2282917); conditions: imaging, actives raise or lower the signal
Method in brief: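 HepG2 cells dosed 72 hr with compound at 0.39–200 uM in duplicate, 0.5% v/v DMSO final. Mitochondria stained with 250 nM MitoTracker Red CMXRos for 30 min before formaldehyde fixation, imaged by high-content fluorescence; bidirectional fit versus DMSO.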

[13] = APR_HepG2_MitoticArrest_72hr: Apredica 72-hour HepG2 Assay for Mitotic Arrest (AID 2282918); conditions: high-content imaging, actives raise or lower the signal
Method in brief: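 Read-out is phospho-histone H3 immunofluorescence with Hoechst nuclear segmentation, imaged at 20x. Human HepG2 liver cells received ten concentrations (0.39–200 uM, final DMSO 0.5% v/v) for 72 hr before fixation. Gain or loss of signal was fitted relative to DMSO.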

[14] = APR_HepG2_MicrotubuleCSK_72hr: Apredica 72-hour HepG2 Assay for Microtubule CSK Stabilty (AID 2282919); conditions: HepG2 microtubule cytoskeleton, high-content imaging, actives raise or lower the signal
Method in brief: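 HepG2, 72 hr cmpd exposure, 0.39–200 uM (10 pts, duplicate), 0.5% DMSO. 3.7% formaldehyde fix, 0.5% Triton perm, anti-alpha-tubulin/Cy5 plus Hoechst. HCS fluorescence intensity; bidirectional fit vs DMSO baseline; taxol as positive control.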

[15] = APR_HepG2_P-H2AX_24hr: Apredica 24-hour HepG2 Assay for H2AX Phosphorylation (AID 2282920); conditions: high-content imaging, actives raise or lower the signal
Method in brief: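 HepG2, 24 hr, cpd 0.39–200 uM (10 conc, duplicate), DMSO 0.5% v/v final. Fix 3.7% formaldehyde, Triton X-100 permeabilize, anti-phospho-H2A.x 1:200 + Hoechst 2 ug/mL. Imaged, bidirectional fit vs DMSO.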

[16] = APR_HepG2_StressKinase_24hr: Apredica 24-hour HepG2 Assay for Stress Kinase (AID 2282922); conditions: HepG2 stress kinase (phospho-c-Jun) imaging, actives raise or lower the signal
Method in brief: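 Read-out: phospho-c-Jun immunofluorescence (Cy3 secondary) quantified by high-content imaging at 20x, nuclei defined by Hoechst 33342. Human HepG2 liver cells dosed 24 hr, 0.39–200 uM, DMSO 0.5% v/v; gain or loss of signal fitted relative to DMSO.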

[17] = APR_HepG2_MitoMass_72hr: Apredica 72-hour HepG2 Assay for Mitochondrial Mass (AID 2282924); conditions: high-content imaging, actives raise or lower the signal;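 also: MitoTracker Red CMXRos stain intensity per cell imaged as mitochondrial mass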
Method in brief: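 Read-out: MitoTracker Red fluorescence intensity from automated imaging (20x, six fields per well) in human HepG2 liver cells. Dosing ran 72 hr, 0.39–200 uM, 0.5% DMSO; bidirectional curve fitting versus DMSO baseline.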

[18] = APR_HepG2_p53Act_24hr: Apredica 24-hour HepG2 Assay for p53 Activation (AID 2282913); conditions: high-content imaging, actives raise or lower the signal;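 also: p53 protein immunofluorescence averaged per cell in HepG2 with Hoechst nuclei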
Method in brief: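 Human HepG2 liver cells; 24 hr cpd treatment, 0.39–200 uM, 0.5% DMSO final. Fixed in 3.7% formaldehyde, permeabilized with 0.5% Triton X-100, stained with anti-p53/Cy5 plus Hoechst 33342. Six images per well at 20x; gain or loss vs DMSO.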

[19] = APR_HepG2_StressKinase_72hr: Apredica 72-hour HepG2 Assay for Stress Kinase (AID 2282921); conditions: HepG2 stress kinase (phospho-c-Jun) imaging, actives raise or lower the signal
Method in brief: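 Stress kinase signal reflects nuclear phospho-c-Jun staining in fixed, permeabilized cells exposed 72 h to compound at 0.39–200 uM; DMSO-normalized, fitted for increases or decreases.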

[20] = APR_HepG2_p53Act_72hr: Apredica 72-hour HepG2 Assay for p53 Activation (AID 2282923); conditions: high-content imaging, actives raise or lower the signal;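 also: average cellular p53 protein immunofluorescence intensity in HepG2 cells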
Method in brief: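 Fixed-cell p53 staining (sheep primary, Cy5 secondary) measured by fluorescence imaging following 72 hr treatment at 0.39–200 uM in 0.5% DMSO; DMSO served as negative control and baseline.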

Measured: AC50

NC(=O)N(O)[C@@H]1COc2cc(OCc3ccccc3)ccc21
inactive: [1] | [2] | [3] | [4] | [5] | [6] | [8] | [9] | [10] | [11] | [12] | [13] | [14] | [15] | [16] | [17]
active: [7] 52.2 µM

OC[C@H]1O[C@@](CO)(O[C@H]2O[C@H](CO)[C@@H](O)[C@H](O)[C@H]2O)[C@@H](O)[C@@H]1O
inactive: [1] | [2] | [3] | [4] | [5] | [6] | [7] | [8] | [9] | [10] | [11] | [12] | [13] | [14] | [15] | [16] | [17]

O=C(O)c1cccc(C(=O)O)c1
inactive: [1] | [2] | [3] | [4] | [5] | [6] | [7] | [8] | [9] | [10] | [11] | [15] | [16]

OCc1ccccc1
inactive: [1] | [2] | [3] | [4] | [5] | [6] | [7] | [8] | [9] | [10] | [11] | [12] | [13] | [14] | [15] | [16] | [17]

CCCOc1ccc(S(=O)(=O)N2CCN(CC)CC2)cc1-c1nc2c(CC)n(Cc3ccccn3)nc2c(=O)[nH]1
active: [10] 88.5 µM | [11] 99.7 µM | [13] 90.2 µM
inactive: [1] | [2] | [3] | [4] | [5] | [6] | [7] | [8] | [9] | [12] | [14] | [15] | [16] | [17]

Cc1nccn1-c1ccc(Sc2cccc(C3(C(N)=O)CCOCC3)c2)cc1
active: [1] 0.782 µM | [4] 3.13 µM | [8] 19.8 µM | [9] 5.05 µM | [10] 17.4 µM | [11] 40.9 µM | [15] 73.4 µM
inactive: [2] | [3] | [5] | [6] | [7] | [12] | [13] | [14] | [16] | [17]

CC(C)CC(C)O (stereo unspecified)
inactive: [1] | [2] | [3] | [4] | [5] | [6] | [7] | [8] | [9] | [10] | [11] | [12] | [13] | [14] | [15] | [16] | [17]

CNC(C)=O
inactive: [1] | [2] | [3] | [4] | [5] | [6] | [7] | [8] | [9] | [10] | [11] | [12] | [13] | [14] | [15] | [16] | [17]

OC[C@H]1O[C@@H]2O[C@H]3[C@H](O)[C@@H](O)[C@@H](O[C@H]4[C@H](O)[C@@H](O)[C@@H](O[C@H]5[C@H](O)[C@@H](O)[C@@H](O[C@H]6[C@H](O)[C@@H](O)[C@@H](O[C@H]7[C@H](O)[C@@H](O)[C@@H](O[C@H]1[C@H](O)[C@H]2O)O[C@@H]7CO)O[C@@H]6CO)O[C@@H]5CO)O[C@@H]4CO)O[C@@H]3CO
inactive: [1] | [2] | [3] | [4] | [5] | [6] | [7] | [8] | [9] | [10] | [11] | [12] | [13] | [14] | [15] | [16] | [17]

COc1cc(C(C)C)c2c(c1)S(=O)(=O)N(COc1cc(=O)n3cccc(OCCN4CCCCC4)c3n1)C2=O
inactive: [1] | [3] | [9] | [11] | [12] | [13] | [14] | [16] | [17]
active: [2] 17.7 µM | [4] 24.2 µM | [5] 15.8 µM | [6] 24 µM | [7] 26.4 µM | [8] 29.1 µM | [10] 23.1 µM | [15] 10.7 µM

CCCCCCCC1CCC(=O)O1 (stereo unspecified)
inactive: [1] | [4] | [6] | [7] | [8] | [18] | [10] | [11] | [12] | [13] | [15] | [19] | [16] | [20] | [17]
